# Active and inactive are the calls of the source. How the source made its calls: active means hit-call score of the fitted dose curve at least 0.9, where 1 is the maximum; inactive means score below 0.9.
# Experiment: CEETOX_H295R_PROG: CeeTox H295R High-throughput Steroidogenesis Assay for Progesterone (PROG) (AID 2283442);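 on AC50: human H295R adrenal cells primed with 10 µM forskolin before dosing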
# Conditions: actives raise or lower the signal
# Method: CEETOX_H295R is a cell-based, multiplexed-readout assay that uses H295R, a human adrenal gland cell line, with measurements taken at 48 hours after chemical dosing in a 96-well plate.CEETOX_H295R_PROG is one of 23 assay component(s) measured or calculated from the CEETOX_H295R assay. It is designed to make measurements of hormone induction, a form of inducible reporter, as detected with absorbance signals by HPLC-MS-MS technology.Data from the assay component CEETOX_H295R_PROG was analyzed into 1 assay endpoint. This assay endpoint, CEETOX_H295R_PROG, was analyzed with bidirectional fitting relative to DMSO as the negative control and baseline of activity. Using a type of inducible reporter, gain or loss-of-signal activity using HPLC-MS-MS was used to understand synthesis of Progesterone in H295R cell line at 48hr of chemical exposure. To generalize the intended target to other relatable targets, this assay endpoint is annotated to the steroid hormone intended target family, where the subfamily is progestagens.
# Cell culture and media preparation procedures were conducted in accordance with OECD Test No. 456 guidelines, with minor modifications. H295R cells (ATCC CRL-2128) were expanded for 5 passages and frozen in batches in liquid nitrogen. Prior to the steroidogenesis assay, H295R cells were thawed and passed at least 4 times. The maximum passage was 10. Cells were maintained in a 1:1 mixture of DMEM/F12 supplemented with 5ml/L ITS+ Premix (BD Bioscience) and 12.5 ml/L Nu-Serum (BD Bioscience). After seeding cells into 96-well plates at 50-60% confluency, cells were allowed to adhere overnight. Prior to chemical testing, culture medium was replaced with 175 uL medium containing 10 uM forskolin to stimulate steroidogenesis for 48 hours. Following prestimulation, forskolin medium was replaced with medium containing test chemical solubilized in DMSO (ensuring a final concentration of 0.1% DMSO). Test chemicals were incubated for 48 hours, then the medium was removed and split into 2 vials containing approximately 75uL each, and stored at -80 C prior to hormone analysis. For steroid quantification, media samples were shipped to OpAns, LLC (Durham, NC) on dry ice, and samples were thawed to room temperature prior to liquid-liquid extraction. Steroid hormones were extracted from media samples using methyl tertbutyl ether (MTBE). An extra derivatization with dansyl chloride was included for estrogen (estrone and estradiol) detection only. Steroid hormones were separated by HPLC, eluted using a reverse phase C18 gradient with electrospray positive ionization, followed by quantification by tandem mass spectrometry (MS/MS). Data were acquired on a MassHunter Workstation Acquisition version B03.01 (Agilent Technologies, Inc.) and processed using MassHunter Quantitative Analysis for QQQ. Accuracy was determined for each hormone analyte from 3 standards to determine upper and lower limits of quantification (ULOQ and LLOQ, respectively) using a 7-point standard curve. Precision and accuracy of the extraction and quantification methods were calculated as the percent relative standard deviation (%RSD) of the spiked standards and percent spiked standard recovered, respectively. The goal was to achieve 100% accuracy (i.e., recover all spiked-in standard at quantification with minimal loss during run time) and good precision (i.e., have %RSD <15% to ensure reproducibility). Test medium was removed following chemical exposure, and cell viability was evaluated in the same wells by MTT. MTT procedures were as follows: after removal of test medium, 500 uL of 0.5 mg/ml of 3-[4,5-dimethylthiazol-2-y]2,5-diphenyltetrazoliumbromide solution was added to the cells. Following a 4-hour incubation at 37 C and 5% CO2 to allow formazan-crystal formation, the MTT solution was removed and blue formazan salt crystals were solubilized using 500uL anhydrous isopropanol with shaking for 20 minutes. Absorbance was read at 570 and 650nm using a Packard Fusion microplate reader. […]
SMILES,AC50,outcome
CNC(=O)Oc1cc(C)c(SC)c(C)c1,65.1 µM (active),–
C=CC(=O)OCCO,5.27 µM (active),–
O=CNC(N1CCN(C(NC=O)C(Cl)(Cl)Cl)CC1)C(Cl)(Cl)Cl (configuration not stated),–,inactive
c1ccc(Nc2ccc3ccccc3c2)cc1,–,inactive
Cc1ccc(OP(=O)(Oc2ccc(C)cc2)Oc2ccc(C)cc2)cc1 (tested in a mixture with another compound),–,inactive
Oc1cc(Cl)ccc1Cl,30.6 µM (active),–
CC(C)(C)C(O)C(Oc1ccc(-c2ccccc2)cc1)n1cncn1 (configuration not stated),–,inactive
CCOP(=O)(OCC)Oc1ccc([N+](=O)[O-])cc1,–,inactive
CC(Cc1ccc(C(C)(C)C)cc1)CN1C[C@@H](C)O[C@@H](C)C1 (some centres not stated),0.053 µM (active),–
O=C=Nc1ccccc1,0.492 µM (active),–
O=C(NC(=O)c1c(F)cccc1F)Nc1ccc(Oc2ccc(C(F)(F)F)cc2Cl)cc1F,1.28 µM (active),–
Nc1ccc(Cl)c(Cl)c1,10.7 µM (active),–

# From PubChem BioAssay (EPA / NIEHS)
